Results taken from the supplement of paper PMC12494721.
Counter-ions that a name gives are not always drawn.

Test system: Klebsiella aerogenes DSM 30053
Experiment: fold change of Putrescine concentration vs plate DMSO controls (fold change (ratio)); higher = more amine produced, active = hit call of the paper (significant change in both replicates, either direction)
Settings: incubation time: 27 h, anaerobic, 37 °C;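 for the amine columns active = adjusted P below 0.05 in both replicates with a change the same way and a mean fold change under 0.8 or over 1.25; inactive = the rest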
Procedure, shortened: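 Each value is the fold change relative to DMSO-only wells on the same plate. Four gut bacterial strains were grown anaerobically in mGAM at 37 °C for 27 h in 80 µL wells, starting at OD 0.1 before a 1:1 dilution, with compounds at 20 µM final (sweeteners 50 µM). Whole cultures were extracted with cold acetonitrile/methanol containing 0.1% formic acid, centrifuged, and amines were quantified by LC–triple-quadrupole MS (dynamic MRM) against external calibration curves with within-batch drift correction. Values are means of 2 biological replicates.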

| Structure (SMILES) | fold change of Putrescine concentration |
| --- | --- |
| O=c1[nH]c(=O)n(C2CCCO2)cc1F (stereo not given) [Tegafur] (20 µM) | 1 (inactive) |
| Nc1ccc(S(=O)(=O)Nc2ncccn2)cc1 [Sulfadiazine] (20 µM) | 1 (inactive) |
| Cc1onc(-c2c(Cl)cccc2Cl)c1C(=O)N[C@@H]1C(=O)N2[C@@H]1SC(C)(C)[C@@H]2C(=O)O [Dicloxacillin sodium salt hydrate] (20 µM) | 1.01 (inactive) |
| CN(C)CCC=C1c2ccccc2C=Cc2ccccc21 [Cyclobenzaprine hydrochloride] (20 µM) | 1 (inactive) |
| C#C[C@]1(O)CC[C@H]2[C@@H]3CCc4cc(O)ccc4[C@H]3CC[C@@]21C [Ethinylestradiol] (20 µM) | 0.998 (inactive) |
| CN1CC(O)c2cc(N=NC(N)=O)c(O)cc21 (stereo not given) [Carbazochrome] (20 µM) | 1.01 (inactive) |
| C[C@@H](O[C@H]1OCCN(Cc2n[nH]c(=O)[nH]2)[C@H]1c1ccc(F)cc1)c1cc(C(F)(F)F)cc(C(F)(F)F)c1 [Aprepitant] (20 µM) | 1.01 (inactive) |
| CCOC(=O)c1c(N)sc2c1CCN(Cc1ccccc1)C2 [Tinoridine hydrochloride] (20 µM) | 1 (inactive) |
| C/C(=C1\CCOC(=O)S1)N(C=O)Cc1cnc(C)nc1N [Cycotiamine] (20 µM) | 1.01 (inactive) |
| CCN1CCN(C(=O)N[C@@H](C(=O)N[C@@H]2C(=O)N3[C@@H]2SC(C)(C)[C@@H]3C(=O)O)c2ccccc2)C(=O)C1=O [Piperacillin sodium salt] (20 µM) | 1.06 (inactive) |
| CN1CCN2c3ccccc3Cc3ccccc3C2C1 (stereo not given) [Mianserine hydrochloride] (20 µM) | 0.98 (inactive) |
| O=C(Oc1cccc2cccnc12)c1ccccc1 [Benzoxiquine] (20 µM) | 1.02 (inactive) |
| Cc1cc(=O)n(-c2ccccc2)n1C [Antipyrine] (20 µM) | 1 (inactive) |
| O=C1c2cccc(O)c2C(=O)c2c(O)cccc21 [Danthron] (20 µM) | 0.975 (inactive) |
| Cc1c(Nc2ncccc2C(=O)O)cccc1C(F)(F)F [Flunixin meglumine] (20 µM) | 0.959 (inactive) |
